# Test results taken from PubChem BioAssay AID463173 (ICCB-Longwood Screening Facility, Harvard Medical School, 2010).
# About 4,300 (8.3%) of roughly 52,000 compounds were called active. The sample holds actives, similar compounds and a random draw of the others, so the mix is not that of the screen. Cut-off read from the data, not from the text of the source: active = survival mostly below about 52% (no sharp cut-off); inactive = mostly above about 56%.
# Tested on: DeltatarO mutant
# Experiment: growth inhibition of S. aureus wild type versus tarO mutant, primary screen, teichoic acid synthesis inhibitors, RN4220, OD600 (AID 463173)
# Conditions: OD600, 18 h, hits give low values, screened at 18.75 µg/mL (by protocol)
row,SMILES,survival
1,COc1cc(-c2cc3n(C)c(C)c(CCC(=O)O)c(=O)n3n2)cc(OC)c1OC,94% (inactive)
2,Cc1ccc(Cn2cccc2C2=NC(C)(C)CO2)cc1,45% (active)
3,O=C(NCc1ccccc1)c1cccc(Nc2nc3ccccc3n3nnnc23)c1,71% (inactive)
4,CCCCN(CCCC)S(=O)(=O)c1ccc2oc(C(=O)NCc3ccccc3)c(C)c2c1,99% (inactive)
5,O=C(Nc1ccc(Cl)c(Cl)c1)c1cc(S(=O)(=O)N2CCN(c3cccc(Cl)c3)CC2)ccc1F,68% (inactive)
6,COc1ccc(OC)c(NC(=O)Cc2coc3ccc(C(C)C)cc23)c1,73% (inactive)
7,COc1ccc(-c2ccc(-c3noc(-c4cc(OC)cc(OC)c4)n3)c(OC)n2)cc1,45% (inactive)
8,COc1cc2[nH]c(=O)c(C(=O)NC3CCCC3)c(O)c2cc1OC,98% (inactive)
9,CC(NC(=O)C(=O)Nc1c2c(nn1-c1ccc(F)cc1)CSC2)c1ccccc1 (stereo not drawn),-2% (active)
10,CCOC(=O)c1cc2c(=O)n3ccccc3nc2n(Cc2ccco2)c1=NC(=O)c1ccc(OC)cc1,34% (active)
11,O=C(COc1ccccc1)NCCc1csc(-c2cccc(F)c2)n1,78% (inactive)
12,COc1ccc(-c2nc3ccc(NS(C)(=O)=O)cc3o2)cc1,77% (inactive)
13,CCc1ccc(-n2nc(C)c3c(C)cc(=O)n(CC(=O)Nc4ccc(OC)c(OC)c4)c32)cc1,84% (inactive)
14,Cc1ccc(-c2noc(CNC(C)C)n2)cc1,77% (inactive)
15,Cc1ccc(CSc2nc3cccnc3n2Cc2ccc(C(=O)NCCc3cccs3)cc2)cc1,135% (inactive)
16,CCOc1ccc(CNC(=O)CSc2nnc(C)c3c(C)n(-c4ccc(Cl)cc4)nc23)cc1,91% (inactive)
17,Cc1cc(C)c2c(n1)SCC(=O)N2CC(=O)Nc1ccc(C)c(C)c1,115% (inactive)

row,SMILES,survival
1,CCCc1cc(=O)[nH]c(SCc2nc(-c3ccc(C)cc3)no2)n1,78% (inactive)
2,O=C(c1ccc(F)cc1)N1CCN(CCc2ccncc2)CC1,84% (inactive)
3,O=C(Cc1ccccc1)Nc1sc2c(c1C(=O)Nc1cccc(Cl)c1)CCCCC2,65% (inactive)
4,CCOc1ccccc1CNc1nc2nc(C)cc(C)n2n1,97% (inactive)
5,CCN1C(=C(C#N)C#N)C=Cc2cc(C)ccc21,70% (inactive)
6,COc1ccc(N2CCN(C(=O)Cc3noc4ccc(C)cc34)CC2)cc1,42% (active)
7,O=C(NCCc1ccccc1)C1CCN(c2ncnc3c2nc2n3CCCCC2)CC1,-2% (active)
8,CCOc1ccc(C(=O)N2CCN(c3ccccc3)CC2)cc1,78% (inactive)
9,CCN(CC)c1ccc(C=C2C(=O)c3ccccc3C2=O)c(O)c1,74% (inactive)
10,Cc1ccc(OCCCn2c(C3CC(=O)N(c4cccc(Cl)c4)C3)nc3ccccc32)c(C)c1 (stereo not drawn),76% (inactive)
11,O=C(O)C1C2C=CC(C2)C1C(=O)N1CCN(Cc2ccccc2)CC1 (stereo not drawn),59% (inactive)
12,Cc1ccc(Nc2cc(=O)[nH]c(=O)[nH]2)cc1C,72% (inactive)
13,Cc1cn2c(=O)cc(COC(=O)c3ccc(NC(=O)C(C)Oc4ccccc4)cc3)nc2s1 (stereo not drawn),8% (active)
14,COc1cccc(-c2noc(C3CCCN(S(=O)(=O)c4ccccc4F)C3)n2)c1 (stereo not drawn),65% (inactive)
15,C#CCN1C(=O)C(O)(CC(=O)c2ccc(OC)c(OC)c2)c2cc(Br)ccc21 (stereo not drawn),78% (inactive)
16,CCOC(=O)c1c(Nc2ccc(C)c(C)c2)nnc(-c2ccccc2)c1-c1ccccc1,-5% (active)
